Results taken from PubChem BioAssay (NCATS).
Inconclusive results are not listed. Calls of active or inactive are those of the source. The call rests on the fitted dose curve; in most records, active means well fitted activation curve with a large enough effect; inconclusive means small, poorly fitted or top-dose-only effect; inactive means flat fitted curve, though single readings scatter.

Experiment: Cellular Toxicity (caspase-3) H-4-II-E (AID 663);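 further: cells exposed to compound for 16 hr before readout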
Settings: H-4-II-E rat hepatoma, scaled: DMSO 0%, 100 µM tamoxifen 100%; at 92.2 µM (top of the series)
Excerpt: NIH Chemical Genomics Center [NCGC]
NIH Molecular Libraries Screening Centers Network [MLSCN]
National Institutes of Environmental Health Sciences [NIEHS]
National Toxicology Program [NTP]
We have developed a 1536-well cell-based assay for quantitative high throughput screening (qHTS) against a number of cell lines to determine in vitro caspase 3/7 of small molecules. This particular assay uses the H-4-II-E cell line which is derived from rat hepatoma.
NCGC Assay Protocol Summary:
The Caspase-Glo 3/7 assay (Promega) is a homogeneous method to measure caspase-3 and caspase-7 activities in cultured cells. The quantitation of caspase 3/7 activity is based on the cleavage of a peptide-aminoluciferin substrate. After caspase cleaves the substrate the free aminoluciferin is liberated and serves as the substrate of luciferase, which generates the light. The luminescent signal is proportional to amount of caspase 3/7 activity present.
Using the Caspase-Glo 3/7 assay, the amount of caspase 3/7 activity was measured in the H-4-II-E cell line with complete culture medium following compound treatment for 16 hours. The assay was performed in opaque white 1536-well plates. In the screen, tamoxifen and doxorubicin were used as positive controls. Library compounds were measured for their ability to cause the activation of caspase 3/7 in the cell line, as reflected by an increase in luminescence signal, in a concentration-dependent manner. Data were normalized to the controls for basal activity (DMSO only) and 100% stimulation (100 uM tamoxifen). AC50 values were determined from concentration-response data modeled with the standard Hill equation.
qHTS protocol for caspase 3/7 assay in H-4-II-E cells
[Step] [Parameter] [Value] [Description]
1. Reagent; 5 uL; 1500 H-4-II-E cells/well
2. Time; 5 hr; 37 °C incubation
4. Controls; 23 nL; Tamoxifen 0.23 uM to 100 uM & Doxorubicin 7.0 pM to 100 uM
5. Time; 16 hr; 37 °C incubation
6. Reagent; 5 uL; Caspase-Glo 3/7 reagent
7. Time; 20 min; Room Temperature
8. Detection; Luminescence; Viewlux plate reader
Keywords: caspase 3/7, apoptosis, H-4-II-E cell line, luminescence, NTPHTS, NTPHTS_NCGC, NIEHS, EPA, DSSTox, MLSMR, MLSCN, NIH Roadmap, qHTS, NCGC
For `O=c1[nH][nH]c(=O)c2cc([N+](=O)[O-])ccc12`, the caspase-3 activation was -0.659% (inactive). With `Nc1cccc(N)c1` the caspase-3 activation was 0.606% (inactive). For `CCOC(=O)C(C)C(C)=O` (stereo not given), the caspase-3 activation was 0.941% (inactive). For `Cc1ccccc1C#N`, the caspase-3 activation was 1.11% (inactive). For `C=Cc1ccccc1C=C`, the caspase-3 activation was 0.884% (inactive). For `CCNS(=O)(=O)c1ccc(C)cc1`, the caspase-3 activation was -1.14% (inactive). With `O=C1CCCCC1` the caspase-3 activation was 0.476% (inactive). In the case of `CC(C)Nc1ccccc1`, the caspase-3 activation is reported as 0.457% (inactive). In the case of `O=C(O)c1ccc(Cl)cc1Cl`, the caspase-3 activation is reported as 0.226% (inactive). For `O=[N+]([O-])c1ccc(CCO)cc1`, the caspase-3 activation was 0.267% (inactive). In the case of `Cc1ccc(N(C)C)cc1`, the caspase-3 activation is reported as -1.01% (inactive). In the case of `c1ccc2c(c1)Oc1ccccc1S2`, the caspase-3 activation is reported as -0.0621% (inactive). In the case of `O=C(Cl)c1c(Cl)cccc1Cl`, the caspase-3 activation is reported as 0.0127% (inactive). With `CC1CCC2CC1C2(C)C` (stereo not given) the caspase-3 activation was 1.27% (inactive). With `Nc1cccc2c(=O)[nH][nH]c(=O)c12` the caspase-3 activation was 0.0355% (inactive). In the case of `ClCCl`, the caspase-3 activation is reported as -0.724% (inactive). With `CSCCC=O` the caspase-3 activation was -0.467% (inactive). In the case of `CCOc1ccc(NC(C)=O)cc1N`, the caspase-3 activation is reported as 0.579% (inactive). In the case of `C=Cc1ccc(C=C)cc1`, the caspase-3 activation is reported as -0.942% (inactive). In the case of `CC(C)(O)CCC(C)(C)O`, the caspase-3 activation is reported as 0.513% (inactive). In the case of `Cc1cccc(C(=O)O)c1[N+](=O)[O-]`, the caspase-3 activation is reported as 0.904% (inactive). In the case of `OC1CCCC1`, the caspase-3 activation is reported as 0.647% (inactive). In the case of `O=Cc1c(Cl)cccc1Cl`, the caspase-3 activation is reported as 5.93% (inactive). In the case of `CCCC(C)CO` (stereo not given), the caspase-3 activation is reported as 1.09% (inactive). In the case of `ICCc1ccccc1`, the caspase-3 activation is reported as 0.877% (inactive). With `O=[N+]([O-])c1ccc2nc[nH]c2c1` the caspase-3 activation was 2.59% (inactive). With `Nc1cc([N+](=O)[O-])ccc1C(=O)O` the caspase-3 activation was -1.05% (inactive). With `COC(=O)c1ccccc1` the caspase-3 activation was 3.83% (inactive). For `C1CCOC1`, the caspase-3 activation was 0.164% (inactive). With `CC(C)=CCC/C(C)=C/C=O` the caspase-3 activation was 0.873% (inactive). In the case of `O=[N+]([O-])c1cccc(C(F)(F)F)c1`, the caspase-3 activation is reported as -0.931% (inactive). For `CN(C)c1cccc(O)c1`, the caspase-3 activation was 2.04% (inactive). In the case of `O=C(O)c1c(Cl)cccc1Cl`, the caspase-3 activation is reported as -0.197% (inactive). In the case of `O=[N+]([O-])c1ccccc1CCO`, the caspase-3 activation is reported as 1.12% (inactive). With `CC(=O)OC(C)C` the caspase-3 activation was 0.45% (inactive). For `COC(=O)CCCC(=O)OC`, the caspase-3 activation was -0.182% (inactive). In the case of `O=Nc1ccc(NO)cc1`, the caspase-3 activation is reported as 1.96% (inactive). With `OC(CCl)CCl` the caspase-3 activation was 1.01% (inactive). In the case of `Nc1nc(-c2ccccc2)cs1`, the caspase-3 activation is reported as 0.301% (inactive). For `C(=C/c1ccccc1)/c1ccccc1`, the caspase-3 activation was 0.852% (inactive).
